LRH-1 inv ag: suppresses constitutive activity of human LRH-1; 360,000 compounds, 0.13% hits; O00482; HEK293T StAR-luciferase reporter, LRH-1 transfected, 24 h; inhibition, % at 3.6 µM;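 active = inhibition above the mean inhibition of all tested compounds plus 3 SD, cut at about 73% in these data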;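 also: 0% = DMSO wells and 100% = reporter-only cells lacking LRH-1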
NCOA2 inhibitor: inhibits human steroid receptor coactivator 2; Q15596; HEK293 GAL4-SRC2 luciferase reporter, luminescence; inhibition, % at 9 µM; 370,000 compounds, 0.17% hits;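 active = inhibition above the mean inhibition of all tested compounds plus 3 SD, set per campaign, cut at about 52% in these data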;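 also: 0% = DMSO treated cells and 100% = cells given Gossypol at 36 µM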
NCOA3 inh: human NCOA3 inhibition; Q9Y6Q9; HEK293 GAL4-SRC3 luciferase reporter, luminescence; inhibition, % at 3.6 µM; 360,000 compounds, 0.17% hits;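 active = inhibition above a per-campaign cutoff, the mean of all compounds plus 3 SD, cut at about 60% in these data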;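 also: 0% = DMSO-treated cells and 100% = gossypol-treated cells at 36 µM; higher means less SRC3-driven luciferase light from the GAL4 reporter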
NR2F2 inh: NR2F2 (human) inhibition, primary screen | P24468 | HEK293T NGFI-A luciferase reporter, luminescence | inhibition, % at 8.6 µM | 370,000 compounds, 0.7% hits | AID 686940;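 active = inhibition above a per-plate cutoff, mean inhibition of test wells between control levels plus 3 SD, cut at about 38% in these data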;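 also: cells cotransfected with COUP-TFII expression vector driving the NGFI-A reporter; 0% = median of COUP-TF2 test wells and 100% = reporter-only cells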
GalR3 antag: antagonists of human GalR3. O60755. HEK293 GalR3-CNG cAMP membrane potential fluorescence; galR3 body fused to GalR1 C-terminus. inhibition, % at 3 µM. 360,000 compounds, 0.44% hits. AID 651719;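 active = inhibition above the screen-wide average plus 3 SD, cut at about 13% in these data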;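 also: forskolin and galanin both at EC90 stimulate the cells; cAMP rise reported by CNG channel membrane potential dye signal; 0% = forskolin plus galanin with DMSO and 100% = forskolin alone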
SRC1 inh: human NCOA1 inhibition; Q15788; HEK293 GAL4-SRC1 luciferase reporter, luminescence; inhibition, % at 3.6 µM; 360,000 compounds, 0.12% hits;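 active = inhibition above the campaign mean plus 3 SD, with each screening campaign given its own cutoff, cut at about 60% in these data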;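 also: 0% = DMSO treated cells and 100% = gossypol at 36 µM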
GalR3 antag conf: GalR3 (human) antagonism, confirmation | shares compounds with GalR3 antag | inhibition, % at 3 µM | 1,600 compounds, 59% hits | AID 652245 | HEK293 GalR3 CNG cAMP biosensor, membrane potential fluorescence; galR3 fused to GalR1 carboxy tail; challenged with forskolin and galanin at EC90;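 active = inhibition above the primary screen's cutoff, the mean inhibition of all screened compounds plus 3 SD, cut at about 13% in these data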;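 also: 0% = forskolin plus galanin and 100% = forskolin alone with DMSO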
CNG parental: counter-screen for GalR3 antagonists: nonspecific agonists in parental HEK-CNG cells | HEK293-CNG parental cells, cAMP membrane potential fluorescence; normalised: DMSO wells 0%, forskolin wells 100% | activation, % at 3 µM | shares compounds with GalR3 antag | 1,600 compounds, 10% hits; in the data active = activation above about 1.3%
* hit, by the source's call; · = no result shown. An excerpt weighted towards active compounds, which were near 1.1% of everything screened.

SMILES	LRH-1 inv ag	NCOA2 inhibitor	NCOA3 inh	NR2F2 inh	GalR3 antag	SRC1 inh	GalR3 antag conf	CNG parental
CC1CCCCN1CCCNC(=O)CN1C(=O)c2cccnc2Oc2ccc(Cl)cc21 (configuration not stated)	-5	10	3	-8	14*	-10	19*	0
COc1c(O)cc2c(c1O)C1OC(CO)C(O)C(O)C1OC2=O (configuration not stated)	4	-3	5	-6	·	10	·	·
CCN=C1S/C(=C\c2cc(OCC)c(O)cc2Br)C(=O)N1CC	10	-3	3	11	16*	2	21*	0
Nc1nc(-c2ccc3c(c2)OCCO3)cs1	-72	-61	-52	-47	23*	-95	29*	0
CCN(CC)C(=O)CC[C@H]1CC[C@]2(CCCN(C(=O)C(C)(C)C)C2)O1	·	-22	·	-10	·	·	·	·
CCC(=O)c1ccc(OCc2ccc(C(=O)c3ccccc3)cc2)cc1	12	3	8	4	37*	-1	88*	0
Cc1ccc(S(=O)(=O)N2CCN(C)CC2)cc1-c1nnc2c3ccccc3c(C)nn12	-3	-52	-3	10	40*	-12	49*	1
CCCc1[nH]nc2c1C(c1ccc(OC)c(CSC3=NCCS3)c1)C(C#N)=C(N)O2 (configuration not stated)	-3	-5	15	8	20*	-5	3	1
Cc1ccc(NC(=O)c2ccccc2)cc1	-178	-59	-87	-33	-2	-99	·	·
Cc1cc2c(Nc3ccccc3)ncnc2s1	-10	-24	6	-7	0	3	·	·
CC(C)(C)C1=C(C#N)C(c2cc3c(cc2Br)OCO3)C(C#N)=C(N)O1 (configuration not stated)	-12	-3	-1	-23	·	-4	-3	0
COc1ccccc1OCC(=O)NCCC1=CCCCC1	-15	-20	3	4	·	-6	3	0
CC(C)SCCCOc1ccc(C(C)(C)C)cc1	9	6	-9	-2	·	-12	4	0
COc1cc(OC)cc(-c2c(C#Cc3ccsc3)c3cc(-c4ccc(C(N)=O)cc4)ccc3n2C)c1	-18	-20	0	7	·	10	4	0
COc1cc2c(cc1OC)-c1cc(NC3CCCCCCC3)nc(=O)n1CC2	4	-26	-20	-33	47*	-54	57*	1.4*
COc1ccc(OC)c(C2=NOC(C(=O)NCC3CCCO3)C2)c1 (configuration not stated)	25	·	-1	·	·	-3	·	·
COc1cccc(C2c3c(-c4cc(Cl)c(C)cc4O)n[nH]c3C(=O)N2Cc2cccnc2)c1 (configuration not stated)	4	0	2	11	12	-4	·	·
COc1ccc(CN2CN3Cc4ccc(C)cc4C3CS2(=O)=O)cc1 (configuration not stated)	·	3	·	-4	·	·	·	·
COc1ccc(NC(=O)CCCOc2ccc(C)cc2)cc1S(=O)(=O)N1CCCCC1	17	30	2	2	-2	-1	·	·
CN=C1SC(CC(=O)Nc2ccccc2F)C(=O)N1/N=C/c1ccc(O)c(OC)c1 (configuration not stated)	-6	11	12	-10	22*	-9	15*	0
Cc1ccnc2nc(C(=O)OCC(=O)Nc3ccc4c(c3)OC(F)(F)O4)nn12	22	17	3	3	-1	12	·	·
CC(=NNC(=S)N1CCCCC1)c1ccccn1	54	-29	25	-8	5	48	·	·
COc1ccc(NC(=O)c2ccc(Cl)c(S(=O)(=O)N3CC(C)OC(C)C3)c2)cn1 (configuration not stated)	2	22	28	8	-8	22	·	·
COc1ccc(OC[C@@H](O)CNC(=O)c2cccc3c2C(=O)c2ccc(Cl)cc2S3(=O)=O)cc1	-4	-14	-3	-11	78*	-3	58*	0

Screens (PubChem BioAssay)
